The results in this text go back to PubChem BioAssay (NCI).

This is part of a sample that, as a whole, favours compounds with a hit. Of some 83,000 tested, about 20% had one in any assay.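 Interpretation: 100, growth as untreated; towards 0, rising growth inhibition; 0, no net growth; 0 to -100, cell death. Compounds scoring below 10 were considered active.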 Values without a mark were called inactive. Activity calls are given as the source filed them.

Test systems include DU-145 prostate; K-562 leukemia; MALME-3M melanoma; MDA-MB-231 breast; SF-268 CNS; SF-295 CNS; SF-539 CNS; UACC-257 melanoma; M14 melanoma.
Common to all, as to test: NCI-60 one-dose screen, 48 h (100 = growth as untreated, 0 = no growth, -100 = all killed)
Common to all, as to conditions: 10 µM

Consider `Cc1cc(C)nc(NS(=O)(=O)c2ccc(N/C(N)=N/c3nccc(-c4cccs4)n3)cc2)n1`, for which the growth was 109% with DU-145 prostate; 89.3% in the assay on K-562 leukemia; 94.2% in the assay with MALME-3M melanoma; 87% in the assay with MDA-MB-231 breast; 99.4% in the assay with SF-268 CNS; 92.6% in the assay with SF-295 CNS. Further, the growth in the assay on SF-539 CNS was 80.4%; in the assay with UACC-257 melanoma, 111%; in the assay with M14 melanoma it was 106%.
For the molecule `CN1CCN(Cc2ccc(C(=O)Nc3cccc(Nc4ccc5c(O)cccc5n4)c3)cc2C(F)(F)F)CC1`, the growth in the assay with DU-145 prostate was -1.97% (active); in the assay with K-562 leukemia, 8.33% (active); with MALME-3M melanoma it was -95.9% (active); with MDA-MB-231 breast it was -59.5% (active); in the assay on SF-268 CNS, 2.2% (active); in the assay with SF-295 CNS, -69.3% (active). Besides, the growth was -91.5% (active) with SF-539 CNS, -78.7% (active) in the assay with UACC-257 melanoma and -87.3% (active) in the assay on M14 melanoma.
With `COc1ccc(-c2cc(-c3cc(C(=O)c4ccccc4)n4ccc(C)cc34)nc(N)c2C#N)cc1`, the growth in the assay with DU-145 prostate is 77.9%; in the assay on K-562 leukemia, 88.3%; in the assay with MALME-3M melanoma it was 50.8%; in the assay with MDA-MB-231 breast, 34.4%; with SF-268 CNS, 41.2%; in the assay with SF-295 CNS, 45.2%. In addition, the growth was 7.52% (active) with SF-539 CNS, 84.4% with UACC-257 melanoma and 79.8% in the assay with M14 melanoma.
Regarding `Clc1ccc2c(N/N=C/c3c[nH]c4ccc(Br)cc34)ccnc2c1`, the growth with DU-145 prostate is -79.3% (active); in the assay on K-562 leukemia, -25.5% (active); in the assay on MALME-3M melanoma, -83% (active); with MDA-MB-231 breast, -90.4% (active); in the assay with SF-268 CNS, -35.7% (active); in the assay with SF-295 CNS, -99.4% (active). In addition, the growth in the assay on SF-539 CNS was -87.6% (active); in the assay with UACC-257 melanoma, -83.8% (active); with M14 melanoma, -46.3% (active).
For `OCCNc1oc(-c2ccccc2)nc1[P+](c1ccccc1)(c1ccccc1)c1ccccc1`, the growth in the assay on DU-145 prostate was 16.6%; with K-562 leukemia, 11.2%; in the assay on MALME-3M melanoma, -26.1% (active); in the assay on MDA-MB-231 breast, -5.38% (active); with SF-268 CNS, 5.6% (active); with SF-295 CNS, 20.7%. Further, the figures for the growth in the assay with SF-539 CNS, in the assay with UACC-257 melanoma and in the assay on M14 melanoma were 16.7%, -9.09% (active) and 11%, respectively.
As to `CN1CCc2c(sc3ncnc(N/N=C/c4cn(-c5ccccc5)nc4-c4ccc(Cl)cc4)c23)C1`, the growth is 31.4% with DU-145 prostate; 9.51% (active) in the assay with K-562 leukemia; 17.8% in the assay on MALME-3M melanoma; 4.63% (active) with MDA-MB-231 breast; 30.7% with SF-268 CNS; 21.6% in the assay on SF-295 CNS. Further, the growth in the assay on SF-539 CNS is 7.13% (active); in the assay on UACC-257 melanoma, 8.67% (active); with M14 melanoma, 16.6%.
In the case of `CN1CCCN(Cc2ccc(C(=O)Nc3cccc(Nc4ccc5c(O)cccc5n4)c3)cc2C(F)(F)F)CC1`, the growth with DU-145 prostate is -44.5% (active); with K-562 leukemia, 11.5%; in the assay with MALME-3M melanoma, -95.9% (active); in the assay with MDA-MB-231 breast, -75.6% (active); in the assay on SF-268 CNS, -55.6% (active); in the assay with SF-295 CNS it was -91% (active). Also, the growth is -98.3% (active) in the assay on SF-539 CNS, -81.3% (active) in the assay with UACC-257 melanoma and -84.7% (active) in the assay with M14 melanoma.
For `COc1ccc(C(=O)CSc2nnc(-c3c[nH]c4ccccc34)n2-c2ccccc2)cc1`, the growth in the assay with DU-145 prostate is 68.9%; in the assay on K-562 leukemia, 58.2%; with MALME-3M melanoma, -16.2% (active); with MDA-MB-231 breast, 32.5%; in the assay on SF-268 CNS, 41%; in the assay on SF-295 CNS, 36.2%. Moreover, the values for the growth in the assay on SF-539 CNS, in the assay on UACC-257 melanoma and in the assay on M14 melanoma were 28.5%, 59.5% and 75.7%, respectively.
With `CCOC(=O)CNC(=O)CN(Cc1ccccc1)C(=O)[C@@]1(C)CCC[C@]2(C)[C@H]3CC4C(C(C)C)=C[C@]3(CC[C@H]21)[C@@H]1C(=O)CCC(=O)[C@H]41`, the growth was 92.6% with DU-145 prostate; 25.3% in the assay on K-562 leukemia; 83% with MALME-3M melanoma; 64.8% with MDA-MB-231 breast; 64.7% in the assay with SF-268 CNS; 54.4% with SF-295 CNS. Besides, the growth in the assay on SF-539 CNS is 77.2%; with UACC-257 melanoma, 70.2%; in the assay with M14 melanoma, 72.2%.
For the molecule `COc1cc(C2CC(c3ccccc3)=Nc3c(N)nc(N)nc3N2)ccc1Oc1nc(Nc2ccc(F)cc2)nc(N(C)C)n1` (stereo unspecified), the growth with DU-145 prostate is 48%; in the assay on K-562 leukemia, 17.9%; in the assay with MALME-3M melanoma, 32.4%; in the assay on MDA-MB-231 breast, 31%; with SF-268 CNS, 55%; with SF-295 CNS, 45.9%. In addition, the growth with SF-539 CNS is 63%; in the assay on UACC-257 melanoma it was 45.4%; with M14 melanoma it was 46.6%.
Turning to `Cc1ccc(-c2ccc(SCC(=O)Nc3ccc(S(N)(=O)=O)cc3Br)nn2)cc1`, the growth in the assay with DU-145 prostate was 21.5%; in the assay with K-562 leukemia, 72.4%; in the assay with MALME-3M melanoma it was 29%; in the assay with MDA-MB-231 breast, 1.3% (active); in the assay with SF-268 CNS, 45.9%; in the assay on SF-295 CNS, 21.6%. Also, the growth was 13.3% in the assay with SF-539 CNS, 77.9% in the assay with UACC-257 melanoma and 69.5% with M14 melanoma.
Regarding `CN(C)c1ccc(/C=C/c2nc3ccccc3c(=O)n2CC(=O)Nc2ccccc2)cc1`, the growth was 42.1% with DU-145 prostate; 55.6% in the assay with K-562 leukemia; 15.7% with MALME-3M melanoma; 33.4% in the assay with MDA-MB-231 breast; 57.3% with SF-268 CNS; 35.5% in the assay on SF-295 CNS. For the same molecule, the growth in the assay with SF-539 CNS was -26.8% (active); in the assay on UACC-257 melanoma it was 60.4%; with M14 melanoma, 81.4%.
For `O=C(/C=C/Nc1ccc(F)cc1F)c1ccc2c(c1)Nc1ccccc1S2`, the growth is 89.4% with DU-145 prostate; 28.6% with K-562 leukemia; 66.1% in the assay on MALME-3M melanoma; 77.5% in the assay with MDA-MB-231 breast; 82.2% in the assay on SF-268 CNS; 65.3% in the assay with SF-295 CNS. Moreover, the results for the growth in the assay on SF-539 CNS, with UACC-257 melanoma and in the assay on M14 melanoma were 62.4%, 88.2% and 66.4%, respectively.
As to `Cc1ccc(/C=C/C(=O)c2ccc(S(=O)(=O)NCCNc3nc(Nc4ccc(F)cc4)nc(N(C)C)n3)cc2)cc1`, the growth with DU-145 prostate is 30%; in the assay on K-562 leukemia it was 12.2%; with MALME-3M melanoma, 69.1%; in the assay with MDA-MB-231 breast, 38.6%; in the assay with SF-268 CNS it was 34.6%; in the assay on SF-295 CNS it was 37.7%. Besides, the growth with SF-539 CNS was 41.6%; in the assay with UACC-257 melanoma it was 61.2%; with M14 melanoma it was 14.6%.
